# Experimental data: PubChem BioAssay (NCI)
# About 79,000 compounds went through this panel and 15% of them were active in at least one assay; those are over-represented in the sample as a whole. Unmarked numbers belong to inactive results. Active and inactive are the calls of the source. Rule as the data show it: active = growth inhibition above about 70%; inactive = the rest.
# Legend:
# [1] = NCI Yeast Anticancer Drug Screen. Data for the rad52 strain (AID 147);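 also: 0% = growth of vehicle-treated control cultures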; conditions: S. cerevisiae rad52 mutant growth inhibition, hits give high values
# How it was run: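 Compounds are applied to a genetically defined yeast strain lacking normal DNA damage repair, and inhibition of growth is expressed relative to cultures given vehicle only.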
# [2] = NCI Yeast Anticancer Drug Screen. Data for the wt1 strain (AID 149);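 also: 0% = growth of vehicle-treated wt1 cultures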; conditions: S. cerevisiae wt1 strain (SPY 50644) growth inhibition, hits give high values
# How it was run: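 The wt1 strain was treated with compounds, and growth was compared with vehicle-treated cultures to give inhibition.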
# [3] = NCI Yeast Anticancer Drug Screen. Data for the rad50EPP+ strain (AID 151);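 also: 0% = growth of vehicle-treated control cultures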; conditions: S. cerevisiae rad50 mutant strain, hits give high values
# How it was run: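 Compounds were applied to the rad50EPP+ yeast strain, which bears a defined DNA repair alteration, and growth inhibition was determined relative to vehicle-treated cultures.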
# [4] = NCI Yeast Anticancer Drug Screen. Data for the mgt1 strain (AID 153); conditions: S. cerevisiae mgt1 mutant growth inhibition, hits give high values
# How it was run: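 Strain: mgt1 yeast, one of a set carrying defined DNA damage repair or cell cycle control alterations. Compound-treated growth compared with vehicle.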
# [5] = NCI Yeast Anticancer Drug Screen. Data for the rad50 strain (AID 155);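 also: 0% = growth of vehicle-only cultures of the same strain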; conditions: S. cerevisiae rad50 strain growth inhibition, hits give high values
# How it was run: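 Cells are treated with compound, grown, and their growth is then scored against vehicle-only cultures of the same repair-deficient yeast strain.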
# [6] = NCI Yeast Anticancer Drug Screen. Data for the mec2-1 strain (AID 157); conditions: S. cerevisiae mec2-1 strain, hits give high values
# How it was run: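 Strain: mec2-1 (DNA repair/cell cycle alteration). Compound exposure, then growth measured; inhibition expressed relative to vehicle.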
# [7] = NCI Yeast Anticancer Drug Screen. Data for the rad14 strain (AID 159);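 also: 0% = growth of vehicle-treated control cultures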; conditions: S. cerevisiae rad14 strain growth inhibition, hits give high values
# How it was run: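 Readout: yeast growth inhibition, referenced to vehicle-only cultures. Strain bears a defined alteration in DNA damage repair.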
# [8] = NCI Yeast Anticancer Drug Screen. Data for the sgs1 mgt1 strain (AID 161);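 also: 0% = growth of cultures given vehicle only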; conditions: S. cerevisiae sgs1 mgt1 strain, hits give high values
# How it was run: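 Mutant yeast exposed to compound; growth scored against vehicle-only wells.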
# [9] = NCI Yeast Anticancer Drug Screen. Data for the CLN2oe strain (AID 163);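 also: 0% = growth of vehicle-only control cultures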; conditions: S. cerevisiae CLN2oe strain, hits give high values
# How it was run: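 Growth of a genetically modified yeast strain is measured after compound exposure and compared with cultures given vehicle alone.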
# [10] = NCI Yeast Anticancer Drug Screen. Data for the cln2 rad14 strain (AID 165);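 also: 0% = growth equal to vehicle treated cultures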; conditions: S. cerevisiae cln2 rad14 strain, hits give high values
# How it was run: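 Compounds are applied to the cln2 rad14 yeast strain, and growth is then compared with that of vehicle-treated cultures to give inhibition.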
# [11] = NCI Yeast Anticancer Drug Screen. Data for the bub3 strain (AID 167); conditions: S. cerevisiae bub3 mutant strain, hits give high values
# How it was run: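 Part of a panel of yeast mutants defective in DNA damage repair or cell cycle regulation. Each strain is grown with compound, and inhibition is calculated relative to solvent-treated cultures.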
# [12] = NCI Yeast Anticancer Drug Screen. Data for the wt2 strain (AID 169);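 also: 0% = growth of vehicle-treated yeast cultures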; conditions: S. cerevisiae wt2 strain growth inhibition, hits give high values
# How it was run: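 This strain belongs to a panel of yeast strains with defined genetic alterations in DNA damage repair or cell cycle control. Compounds are applied, and growth inhibition is measured against vehicle-treated cultures.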
# [13] = NCI Yeast Anticancer Drug Screen. Data for the mlh1 strain (AID 171);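 also: 0% = growth of vehicle-treated control cultures of the same strain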; conditions: S. cerevisiae mlh1 strain growth inhibition, hits give high values
# How it was run: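 Growth of the mutant yeast strain after compound exposure, expressed as inhibition relative to vehicle-only controls.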
# [14] = NCI Yeast Anticancer Drug Screen. Data for the sgs1 strain (AID 173);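 also: 0% = growth of vehicle-only control cultures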; conditions: S. cerevisiae sgs1 mutant, hits give high values
# How it was run: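 Growth of a yeast strain bearing a defined genetic alteration is measured after compound treatment. Inhibition is expressed relative to vehicle-only controls.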
# [15] = NCI Yeast Anticancer Drug Screen. Data for the mlh1 rad18 strain (AID 175); conditions: S. cerevisiae mlh1 rad18 strain growth inhibition, hits give high values
# How it was run: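 Read-out is yeast growth inhibition, calculated against vehicle-only controls. The compound was applied to a strain engineered with DNA damage repair alterations.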
# [16] = at 5.0 µM (retest, dose inferred, filed as 0.5)
# [17] = at 50.0 µM (retest, dose inferred, filed as 5.0)
smiles,measurement,setting,value
C/C(=N\NC(N)=O)C(CN1CCOCC1)C(c1ccccc1)c1c(O)c2ccccc2oc1=O (stereo unspecified),growth inhibition,[1]; at 1.2 µM,1%
same,growth inhibition,[1]; at 3.7 µM,2%
same,growth inhibition,[1]; at 11.0 µM,0%
same,growth inhibition,[1]; at 33.0 µM,1%
same,growth inhibition,[1]; at 100.0 µM,-1%
same,growth inhibition,[2]; at 1.2 µM,6%
same,growth inhibition,[2]; at 3.7 µM,1%
same,growth inhibition,[2]; at 11.0 µM,1%
same,growth inhibition,[2]; at 33.0 µM,0%
same,growth inhibition,[2]; at 100.0 µM,-1%
same,growth inhibition,[3]; at 1.2 µM,-2%
same,growth inhibition,[3]; at 3.7 µM,4%
same,growth inhibition,[3]; at 11.0 µM,1%
same,growth inhibition,[3]; at 33.0 µM,-1%
same,growth inhibition,[3]; at 100.0 µM,-10%
same,growth inhibition,[4]; at 1.2 µM,-2%
same,growth inhibition,[4]; at 3.7 µM,2%
same,growth inhibition,[4]; at 11.0 µM,-3%
same,growth inhibition,[4]; at 33.0 µM,0%
same,growth inhibition,[4]; at 100.0 µM,-24%
same,growth inhibition,[5]; at 1.2 µM,-1%
same,growth inhibition,[5]; at 3.7 µM,6%
same,growth inhibition,[5]; [16],89% (active)
same,growth inhibition,[5]; at 11.0 µM,9%
same,growth inhibition,[5]; at 33.0 µM,5%
same,growth inhibition,[5]; [17],89% (active)
same,growth inhibition,[5]; at 50.0 µM,70.2% (active)
same,growth inhibition,[5]; at 100.0 µM,-6%
same,growth inhibition,[6]; at 1.2 µM,4%
same,growth inhibition,[6]; at 3.7 µM,6%
same,growth inhibition,[6]; [16],13%
same,growth inhibition,[6]; at 11.0 µM,6%
same,growth inhibition,[6]; at 33.0 µM,7%
same,growth inhibition,[6]; [17],13%
same,growth inhibition,[6]; at 50.0 µM,53.6%
same,growth inhibition,[6]; at 100.0 µM,4%
same,growth inhibition,[7]; at 1.2 µM,7%
same,growth inhibition,[7]; at 3.7 µM,8%
same,growth inhibition,[7]; at 11.0 µM,2%
same,growth inhibition,[7]; at 33.0 µM,2%
same,growth inhibition,[7]; at 100.0 µM,3%
same,growth inhibition,[8]; [16],89% (active)
same,growth inhibition,[8]; [17],89% (active)
same,growth inhibition,[8]; at 50.0 µM,78.2% (active)
same,growth inhibition,[9]; at 1.2 µM,4%
same,growth inhibition,[9]; at 3.7 µM,3%
same,growth inhibition,[9]; at 11.0 µM,4%
same,growth inhibition,[9]; at 33.0 µM,4%
same,growth inhibition,[9]; at 100.0 µM,-2%
same,growth inhibition,[10]; [16],-7%
same,growth inhibition,[10]; [17],-7%
same,growth inhibition,[10]; at 50.0 µM,59.9%
same,growth inhibition,[11]; at 1.2 µM,4%
same,growth inhibition,[11]; at 3.7 µM,1%
same,growth inhibition,[11]; [16],-7%
same,growth inhibition,[11]; at 11.0 µM,2%
same,growth inhibition,[11]; at 33.0 µM,5%
same,growth inhibition,[11]; [17],-7%
same,growth inhibition,[11]; at 50.0 µM,68%
same,growth inhibition,[11]; at 100.0 µM,1%
same,growth inhibition,[12]; at 1.2 µM,2%
same,growth inhibition,[12]; at 3.7 µM,0%
same,growth inhibition,[12]; at 11.0 µM,0%
same,growth inhibition,[12]; at 33.0 µM,-2%
same,growth inhibition,[12]; at 100.0 µM,-4%
same,growth inhibition,[13]; at 1.2 µM,-2%
same,growth inhibition,[13]; at 3.7 µM,1%
same,growth inhibition,[13]; at 11.0 µM,0%
same,growth inhibition,[13]; at 33.0 µM,-3%
same,growth inhibition,[13]; at 100.0 µM,1%
same,growth inhibition,[14]; at 1.2 µM,-2%
same,growth inhibition,[14]; at 3.7 µM,3%
same,growth inhibition,[14]; at 11.0 µM,1%
same,growth inhibition,[14]; at 33.0 µM,-1%
same,growth inhibition,[14]; at 100.0 µM,-5%
same,growth inhibition,[15]; [16],40%
same,growth inhibition,[15]; [17],40%
same,growth inhibition,[15]; at 50.0 µM,63.2%
CC[C@](O)(C(=O)O)c1cc2n(c(=O)c1CO)Cc1cc3ccccc3nc1-2,growth inhibition,[1]; at 1.2 µM,92% (active)
same,growth inhibition,[1]; at 3.7 µM,94% (active)
same,growth inhibition,[1]; at 11.0 µM,95% (active)
same,growth inhibition,[1]; at 33.0 µM,96% (active)
same,growth inhibition,[1]; at 100.0 µM,96% (active)
same,growth inhibition,[2]; at 1.2 µM,0%
same,growth inhibition,[2]; at 3.7 µM,10%
same,growth inhibition,[2]; at 11.0 µM,67%
same,growth inhibition,[2]; at 33.0 µM,92% (active)
same,growth inhibition,[2]; at 100.0 µM,94% (active)
same,growth inhibition,[3]; at 1.2 µM,80% (active)
same,growth inhibition,[3]; at 3.7 µM,93% (active)
same,growth inhibition,[3]; at 11.0 µM,96% (active)
same,growth inhibition,[3]; at 33.0 µM,97% (active)
same,growth inhibition,[3]; at 100.0 µM,98% (active)
same,growth inhibition,[4]; at 1.2 µM,-1%
same,growth inhibition,[4]; at 3.7 µM,7%
same,growth inhibition,[4]; at 11.0 µM,67%
same,growth inhibition,[4]; at 33.0 µM,80% (active)
same,growth inhibition,[4]; at 100.0 µM,95% (active)
same,growth inhibition,[5]; at 1.2 µM,95% (active)
same,growth inhibition,[5]; at 3.7 µM,97% (active)
same,growth inhibition,[5]; [16],97% (active)
same,growth inhibition,[5]; at 11.0 µM,97% (active)
same,growth inhibition,[5]; at 33.0 µM,97% (active)
same,growth inhibition,[5]; [17],98% (active)
same,growth inhibition,[5]; at 50.0 µM,98.3% (active)
same,growth inhibition,[5]; at 100.0 µM,97% (active)
same,growth inhibition,[6]; at 1.2 µM,14%
same,growth inhibition,[6]; at 3.7 µM,82% (active)
same,growth inhibition,[6]; [16],95% (active)
same,growth inhibition,[6]; at 11.0 µM,94% (active)
same,growth inhibition,[6]; at 33.0 µM,95% (active)
same,growth inhibition,[6]; [17],98% (active)
same,growth inhibition,[6]; at 50.0 µM,97% (active)
same,growth inhibition,[6]; at 100.0 µM,96% (active)
same,growth inhibition,[7]; at 1.2 µM,3%
same,growth inhibition,[7]; at 3.7 µM,29%
same,growth inhibition,[7]; at 11.0 µM,81% (active)
same,growth inhibition,[7]; at 33.0 µM,93% (active)
same,growth inhibition,[7]; at 100.0 µM,96% (active)
same,growth inhibition,[8]; [16],88% (active)
same,growth inhibition,[8]; [17],97% (active)
same,growth inhibition,[8]; at 50.0 µM,97.2% (active)
same,growth inhibition,[9]; at 1.2 µM,-7%
same,growth inhibition,[9]; at 3.7 µM,36%
same,growth inhibition,[9]; at 11.0 µM,88% (active)
same,growth inhibition,[9]; at 33.0 µM,93% (active)
same,growth inhibition,[9]; at 100.0 µM,96% (active)
same,growth inhibition,[10]; [16],66%
same,growth inhibition,[10]; [17],96% (active)
same,growth inhibition,[10]; at 50.0 µM,87.8% (active)
same,growth inhibition,[11]; at 1.2 µM,-16%
same,growth inhibition,[11]; at 3.7 µM,-3%
same,growth inhibition,[11]; [16],58%
same,growth inhibition,[11]; at 11.0 µM,67%
same,growth inhibition,[11]; at 33.0 µM,91% (active)
same,growth inhibition,[11]; [17],97% (active)
same,growth inhibition,[11]; at 50.0 µM,96.8% (active)
same,growth inhibition,[11]; at 100.0 µM,95% (active)
same,growth inhibition,[12]; at 1.2 µM,-3%
same,growth inhibition,[12]; at 3.7 µM,13%
same,growth inhibition,[12]; at 11.0 µM,81% (active)
same,growth inhibition,[12]; at 33.0 µM,95% (active)
same,growth inhibition,[12]; at 100.0 µM,94% (active)
same,growth inhibition,[13]; at 1.2 µM,3%
same,growth inhibition,[13]; at 3.7 µM,21%
same,growth inhibition,[13]; at 11.0 µM,81% (active)
same,growth inhibition,[13]; at 33.0 µM,94% (active)
same,growth inhibition,[13]; at 100.0 µM,97% (active)
same,growth inhibition,[14]; at 1.2 µM,17%
same,growth inhibition,[14]; at 3.7 µM,64%
same,growth inhibition,[14]; at 11.0 µM,92% (active)
same,growth inhibition,[14]; at 33.0 µM,95% (active)
same,growth inhibition,[14]; at 100.0 µM,97% (active)
same,growth inhibition,[15]; [16],83% (active)
same,growth inhibition,[15]; [17],97% (active)
same,growth inhibition,[15]; at 50.0 µM,96.5% (active)
